Data as given in PubChem BioAssay (Tox21).
Values joined by “and” are separate entries in the source; they are usually repeats but may differ in a detail not shown here. Equal entries are not always repeated. Records with an inconclusive call do not appear. More than one record can exist for a structure, and the calls need not agree. Active and inactive are the calls of the source. Unless noted, calls come from the whole dose curve.

Legend:
[1] = qHTS assay to identify small molecule agonists of the vitamin D receptor (VDR) signaling pathway - cell viability counter screen (AID 743224; active = well fitted curve in the direction sought with a large enough effect in the repeat runs; an effect the other way counts as inactive or inconclusive; note: nearly all actives have a fitted effect of over 50% in size; note: potency is the fitted concentration of half-maximal effect)
Summary of the method: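 Counter screen run in the same wells as the VDR-bla reporter assay: CellTiter-Glo luminescence, 30 min at room temperature, after 16 h compound treatment at 37C of cells pre-plated for 4 h.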

[2] = qHTS assay to identify small molecule antagonists of the vitamin D receptor (VDR) signaling pathway - cell viability counter screen (AID 743225; active = well fitted curve in the direction sought with a large enough effect in the repeat runs; an effect the other way counts as inactive or inconclusive; note: nearly all actives have a fitted effect of over 50% in size)
Summary of the method: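 Compounds were pinned onto VDR-bla HEK 293T cells together with 1-alpha,25-dihydroxyvitamin D3 at 3 nM final. After 16 h at 37C and 5% CO2 plus the reporter readout, cell viability was measured by CellTiter-Glo luminescence (30 min, room temperature).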

[3] = qHTS assay to identify small molecule agonists of the NFkB signaling pathway (AID 1159509; active = well fitted curve in the direction sought with a large enough effect in the signal ratio in the repeat runs, not every such curve was filed as active; the % refers to the signal ratio; note: series mostly up to about 61 µM)
Summary of the method: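 Readout: FRET fluorescence, 405 nm excitation, 460/530 nm emission; beta-lactamase expression disrupts FRET. Cells: ME-180 stably carrying NF-kB-driven bla reporter. Compound exposure 5 hr, 37 C, 5% CO2.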

[4] = qHTS assay to identify small molecule agonists of the NFkB signaling pathway - cell viability counter screen (AID 1159515); note: series mostly up to about 61 µM; nearly all actives have a fitted effect of over 55% in size
Summary of the method: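 Read by CellTiter-Glo luminescence (30 min, room temperature) in the wells also used for the beta-lactamase FRET read. ME-180 NFkB-bla cells at 2,000 per well were plated overnight, then exposed to compound for 5 hr at 37 C.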

[5] = qHTS assay to identify small molecule agonists of the endoplasmic reticulum stress response signaling pathway (AID 1159516; active = well fitted activation curve with a large enough effect in the signal ratio in the repeat runs, not every such curve was filed as active; the % refers to the signal ratio)
Summary of the method: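 Ratiometric FRET readout (405 nm excitation; 460 and 530 nm emission) of a beta-lactamase gene driven by the ER stress response element, after 2 hr substrate loading. HeLa ESRE-bla cells were seeded overnight and treated with compounds for only 5 hr at 37 C.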

[6] = qHTS assay to identify small molecule agonists of the endoplasmic reticulum stress response signaling pathway - cell viability counter screen (AID 1159517); note: nearly all actives have a fitted effect of over 50% in size; note: potency is the fitted concentration of half-maximal effect
Summary of the method: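 After overnight attachment, ESRE-bla HeLa cells were treated with Tox21 library compounds for 5 hr. CellTiter-Glo luminescence, read 30 min post-addition at room temperature, reported viability.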

[7] = qHTS assay to identify small molecule antagonists of the retinoid-related orphan receptor gamma (ROR-gamma) signaling pathway - cell viability counter screen (AID 1159520; active = well fitted curve in the direction sought with a large enough effect in the repeat runs; an effect the other way counts as inactive or inconclusive; note: nearly all actives have a fitted effect of over 50% in size; note: potency is the fitted concentration of half-maximal effect)
Summary of the method: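 Cytotoxicity was read from cellular ATP (CellTiter-Glo luminescence) after 16 hr at 37 C with 1 uM doxycycline induction. The inducer was added 2 hr after compound transfer to Tet-on ROR gamma CHO cells.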

[8] = target: Nuclear receptor ROR-gamma (Homo sapiens) (UniProt P51449); assay: qHTS assay to identify small molecule antagonists of the retinoid-related orphan receptor gamma (ROR-gamma) signaling pathway (AID 1159521; active = well fitted curve in the direction sought with a large enough effect in the repeat runs; an effect the other way counts as inactive or inconclusive; note: nearly all actives have a fitted effect of over 50% in size; note: potency is the fitted concentration of half-maximal effect)
Summary of the method: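 Test compounds were applied to Tet-on RORγ CHO cells 2 h ahead of doxycycline hyclate (1 uM final). Luciferase reporter activity was quantified by luminescence after 16 h at 37 C and 5% CO2.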

[9] = qHTS assay to identify small molecule agonists of the AP-1 signaling pathway - cell viability counter screen (AID 1159525); note: nearly all actives have a fitted effect of over 55% in size; note: potency is the fitted concentration of half-maximal effect
Summary of the method: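 Intracellular ATP by Cell Titer Glo luminescence (30 min, RT) in the same ME-180 AP-1-bla wells after the 5 h compound exposure at 37 °C. Normalised to tetra n-octyl ammonium bromide and DMSO controls.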

[10] = qHTS assay to identify small molecule agonists of the AP-1 signaling pathway (AID 1159526); note: potency is the fitted concentration of half-maximal effect

Measured: Potency

COC(=O)c1ccc(C(=O)OC)cc1
1.96 µM (active) and inactive: [8]
12.5 µM (active) and inactive: [9]
inactive: all other assays above

Cc1cc(Cc2ccc(N)c(C)c2)ccc1N
inactive: all assays above

C=CC(=O)OCCCCCCCC(C)C
inactive: all assays above

Cc1cc(NS(=O)(=O)c2ccc(N)cc2)no1
inactive: all assays above

OC[C@@H](O)[C@H](O)[C@H](O)[C@@H](O)CO
inactive: all assays above

CCOC(=O)[C@H](CCc1ccccc1)N[C@@H](C)C(=O)N1Cc2ccccc2C[C@H]1C(=O)O
inactive and 26.8 µM (active): [10]
inactive: all other assays above

CCCCC(CC)COC(=O)CCCCCCCC(=O)OCC(CC)CCCC (configuration not stated)
not listed: [8]
inactive: all other assays above

CC1COc2ccccc2N1C(=O)C(Cl)Cl (configuration not stated)
active: [8] 61 µM and 48.5 µM
not listed: [5]
inactive: all other assays above

C[C@@H]1O[C@@H](OC[C@H]2O[C@@H](Oc3c(-c4ccc(O)c(O)c4)oc4cc(O)cc(O)c4c3=O)[C@H](O)[C@@H](O)[C@@H]2O)[C@H](O)[C@H](O)[C@H]1O
inactive: all assays above

OCC#CCO
inactive and 54.5 µM (active): [7]
not listed: [5]
inactive: all other assays above

O=C(O)c1cc(-c2ccccc2)nc2ccccc12
not listed: [8]
inactive: all other assays above

CN(C)c1ccc(C(=N)c2ccc(N(C)C)cc2)cc1
active: [8] 21.4 µM and 20.9 µM
not listed: [1] | [7]
inactive: all other assays above

CC1=C(/C=C/C(C)=C/C=C/C(C)=C/CO)C(C)(C)CCC1
not listed: [8]
inactive: all other assays above

Oc1ccc2ccccc2c1
not listed: [7]
inactive: all other assays above

OCCOCCOCCOCCO
inactive: all assays above

NCc1cccc(CN)c1
inactive: all assays above

COCC(C)O (configuration not stated)
not listed: [8]
inactive: all other assays above

Cc1cc(O)c2c(c1)C(=O)c1cc(O)cc(O)c1C2=O
24 µM (active) and inactive: [1]
not listed: [7] | [10]
inactive: all other assays above

CC(C)(C)C(=O)C1C(=O)c2ccccc2C1=O
active: [8] 17.1 µM and 30.6 µM
not listed: [7]
inactive: all other assays above

ClC1=C(Cl)C(Cl)(Cl)C(Cl)=C1Cl
active: [6] 27.7 µM and 49 µM | [7] 7.74 µM and 6.11 µM
not listed: [5]
inactive: all other assays above

Oc1ccc2ccccc2c1N=Nc1ccccc1
not listed: [5] | [10]
inactive: all other assays above

CCCCCCOC(C)=O
not listed: [8]
inactive: all other assays above

CC1CC(OC(=O)c2ccccc2O)CC(C)(C)C1 (configuration not stated)
34.3 µM (active) and inactive: [1]
not listed: [10]
inactive: all other assays above

C=C(C)C(=O)OCCCCCC
not listed: [8]
inactive: all other assays above

O=C1CCCCC1
inactive: all assays above
